Results: PubChem BioAssay
Calls of active or inactive are those of the source.

Legend:
[1] = test system: Plasmodium falciparum Sir2 (PF13_0152, Sir2A); assay: pfSir2 binders on small-molecule microarrays, primary screen, biochemical, small-molecule microarray, 635 nm fluorescence (AID 1098); settings: small-molecule microarray binding, fluorescence 635 nm; higher = more signal;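 further: score merges spot fluorescence intensity with its signal-to-noise ratio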
[2] = small-molecule microarray binders of probe aDKK1, primary screen, biochemical, biotinylated probe, 635/667 nm fluorescence (AID 1099); settings: higher = more signal;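 further: score merges 667nm spot fluorescence with signal to noise across triplicate slides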
[3] = small-molecule microarray binders of probe aCHRDL2, primary screen, biochemical, biotinylated probe, 635/667 nm fluorescence (AID 1100); settings: higher = more signal
[4] = splicing luciferase reporter signal modulators, primary screen, spliceosome inhibition project, cell-based, HEK293, splice +/- reporter (AID 1101); settings: luminescence, 24 h, higher = more signal, called active from +8 up or from −8 down;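 further: HEK293 cells carrying a splicing-competent luciferase reporter gene; test concentration not given here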
[5] = target: Fibroblast growth factor 10 (Homo sapiens) (UniProt O15520); assay: FGF10 binders on small-molecule microarrays, primary screen, biochemical, small-molecule microarray, 635 nm fluorescence (AID 1102); settings: FGF10 binding, fluorescence 635 nm, higher = more signal
[6] = test system: glycogen synthase kinase-3 (GSK3A per assay name; protocol says GSK3B); assay: GSK3 binders on small-molecule microarrays, primary screen, biochemical, small-molecule microarray, 635 nm fluorescence, GSK3A (AID 1103); settings: small-molecule microarray binding, fluorescence 635 nm; higher = more signal; further: the record names both GSK3A and GSK3B
[7] = target: Epidermal growth factor receptor (Homo sapiens) (UniProt P00533); assay: EGFR binders on small-molecule microarrays, primary screen, biochemical, small-molecule microarray, 635 nm fluorescence (AID 1104); settings: EGFR binding, higher = more signal;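 further: score merges 667 nm emission intensity with spot signal to noise over triplicate slides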
[8] = target: Follistatin-related protein 3 (Homo sapiens) (UniProt O95633); assay: FSTL3 binders on small-molecule microarrays, primary screen, biochemical, small-molecule microarray, 635 nm fluorescence (AID 1105); settings: FSTL3 binding, higher = more signal;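 further: score merges emission near 667 nm and signal to noise per printed spot across three slides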
[9] = target: Dickkopf-related protein 1 (Homo sapiens) (UniProt O94907); assay: DKK1 binders on small-molecule microarrays, primary screen, biochemical, small-molecule microarray, 635 nm fluorescence scan (AID 1106); settings: DKK1 binding, higher = more signal;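 further: score merges emission near 667 nm with signal to noise over three replicate slides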
[10] = test system: Inhibin beta A chain (activin A); assay: INHBA (activin A) binders on microarrays, primary screen, biochemical, small-molecule microarray, 635 nm fluorescence scan (AID 1107); settings: small-molecule microarray binding, higher = more signal;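 further: mouse activin A protein probed at 4.33 µg/mL on printed slides; score merges bound-protein fluorescence near 667 nm with spot signal-to-noise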
[11] = test system: Human papillomavirus type 1a protein E7 (residues 44-93); assay: HPV1a E7 fragment binders on microarrays, primary screen, biochemical, small-molecule microarray, residues 44-93, 635 nm fluorescence (AID 1108); settings: small-molecule microarray binding, fluorescence 635 nm; higher = more signal;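 further: E7 fragment applied at 1 µg/mL in TBST for 1 h at 4 C; score combines spot fluorescence with its signal to noise ratio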
[12] = modulators of HCV replicon luciferase signal, primary screen, HCV replication inhibitor project, Huh7 cells, luciferase reporter (AID 1109); settings: 48 h, higher = more signal;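 further: huh7 hepatoma cells harbouring a luciferase neomycin HCV replicon reporter; luciferase luminescence as measure of HCV replicon replication; test concentration not given here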
[13] = target: Left-right determination factor 2 (Homo sapiens) (UniProt O00292); assay: LEFTY2 binders on small-molecule microarrays, primary screen, biochemical, small-molecule microarray, 635 nm fluorescence scan (AID 1110); settings: LEFTY2 binding, higher = more signal
[14] = target: Calmodulin-1 (Homo sapiens) (UniProt P0DP23); assay: CALM1 binders on microarrays, EGTA buffer, profiling panel, biochemical, small-molecule microarray, Cy5-labelled CALM1 (AID 1111); settings: Cy5-CALM1 binding fluorescence, higher = more signal;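 further: labelled calmodulin applied in Tris saline Tween buffer holding calcium plus EGTA and DTT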
[15] = target: Calmodulin-1 (Homo sapiens) (UniProt P0DP23); assay: calcium-bound CALM1 binders on microarrays, profiling panel, artefact control for SMM control-protein annotation, biochemical, small-molecule microarray, Cy5-labelled CALM1, plus calcium (AID 1112); settings: Cy5-CALM1 binding fluorescence, higher = more signal;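 further: score merges spot fluorescence with signal to noise from triplicate slides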
[16] = small-molecule microarray binders of probe aWnt5a, primary screen, biochemical, biotinylated probe, 635/667 nm fluorescence (AID 1113); settings: higher = more signal;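 further: score merges 667 nm fluorescence intensity with signal-to-noise per printed feature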
[17] = small-molecule microarray binders of probe aShh, primary screen, biochemical, biotinylated probe, 635/667 nm fluorescence (AID 1114); settings: higher = more signal;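 further: probe is biotin-labelled aShh protein from a stem cell growth factor screen; measures binding of labelled protein to compounds printed on the slide; score merges feature fluorescence at 667 nm with signal-to-noise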
[18] = small-molecule microarray binders of probe aNog, primary screen, biochemical, biotinylated probe, 635/667 nm fluorescence (AID 1115); settings: higher = more signal;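 further: probe is biotinylated aNog protein used at 0.15 µg/mL for 1 h at 4 C; z-score combines 667 nm fluorescence of each spot with its signal to noise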
[19] = target: Torsin-1A-interacting protein 1 (Homo sapiens) (UniProt Q5JTV8); assay: LAP1 binders from COS7 cell lysate, primary screen, small-molecule microarray, 635/667 nm fluorescence (AID 1116); settings: COS7-hLAP1 lysate binding, 635 nm fluorescence, higher = more signal
[20] = target: Alpha-bungarotoxin (Bungarus multicinctus) (UniProt P60615); assay: alpha-bungarotoxin binders on microarray, profiling panel, artefact control for SMM control protein annotation, biochemical, small-molecule microarray, Alexa647 label, 635/667 nm fluorescence (AID 1117); settings: alpha-BTX-A647 binding fluorescence, higher = more signal
Alpha-bungarotoxin (Bungarus multicinctus), sequence (P60615 whole entry, looked up): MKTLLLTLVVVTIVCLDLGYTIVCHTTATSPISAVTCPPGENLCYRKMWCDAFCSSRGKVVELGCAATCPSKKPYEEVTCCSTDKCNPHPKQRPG

Follistatin-related protein 3 (Homo sapiens), sequence (O95633 whole entry, looked up): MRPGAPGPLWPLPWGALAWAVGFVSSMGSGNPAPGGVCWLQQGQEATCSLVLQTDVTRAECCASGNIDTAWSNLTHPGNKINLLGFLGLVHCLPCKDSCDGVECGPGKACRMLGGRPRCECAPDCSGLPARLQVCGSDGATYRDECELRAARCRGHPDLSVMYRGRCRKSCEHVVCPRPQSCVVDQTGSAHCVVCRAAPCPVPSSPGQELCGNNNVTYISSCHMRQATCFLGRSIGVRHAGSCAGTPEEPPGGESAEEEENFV
Epidermal growth factor receptor (Homo sapiens), sequence (P00533 whole entry, looked up): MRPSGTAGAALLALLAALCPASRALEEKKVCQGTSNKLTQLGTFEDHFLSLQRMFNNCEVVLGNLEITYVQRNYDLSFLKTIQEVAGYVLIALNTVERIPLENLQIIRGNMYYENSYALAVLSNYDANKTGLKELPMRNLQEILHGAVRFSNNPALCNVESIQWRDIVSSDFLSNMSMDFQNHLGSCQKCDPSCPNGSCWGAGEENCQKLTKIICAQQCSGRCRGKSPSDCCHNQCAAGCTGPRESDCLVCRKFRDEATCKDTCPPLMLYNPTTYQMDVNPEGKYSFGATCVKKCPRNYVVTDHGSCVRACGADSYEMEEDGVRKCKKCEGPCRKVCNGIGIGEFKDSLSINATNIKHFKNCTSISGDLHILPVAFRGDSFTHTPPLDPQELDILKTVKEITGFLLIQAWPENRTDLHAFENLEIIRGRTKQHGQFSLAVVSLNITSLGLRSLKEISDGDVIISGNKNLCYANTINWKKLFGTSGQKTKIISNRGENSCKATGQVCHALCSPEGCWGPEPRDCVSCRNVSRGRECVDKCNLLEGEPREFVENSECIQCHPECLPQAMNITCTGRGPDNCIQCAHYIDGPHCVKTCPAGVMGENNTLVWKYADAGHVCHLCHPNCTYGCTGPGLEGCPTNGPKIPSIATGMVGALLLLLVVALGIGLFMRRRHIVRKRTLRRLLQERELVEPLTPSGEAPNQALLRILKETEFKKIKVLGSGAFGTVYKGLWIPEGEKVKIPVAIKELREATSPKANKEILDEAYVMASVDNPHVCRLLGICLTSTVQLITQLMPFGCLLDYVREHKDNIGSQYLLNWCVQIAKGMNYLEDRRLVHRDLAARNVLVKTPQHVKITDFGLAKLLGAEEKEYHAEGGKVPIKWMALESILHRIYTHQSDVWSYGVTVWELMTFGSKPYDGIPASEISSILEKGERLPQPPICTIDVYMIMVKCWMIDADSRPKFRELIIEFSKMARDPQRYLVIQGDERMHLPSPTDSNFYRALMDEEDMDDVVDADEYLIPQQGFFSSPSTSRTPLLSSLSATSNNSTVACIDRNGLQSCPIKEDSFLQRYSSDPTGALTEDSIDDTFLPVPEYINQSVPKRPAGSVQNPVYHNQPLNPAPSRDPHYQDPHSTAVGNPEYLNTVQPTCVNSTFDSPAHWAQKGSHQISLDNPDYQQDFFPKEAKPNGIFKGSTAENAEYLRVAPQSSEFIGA
Torsin-1A-interacting protein 1 (Homo sapiens), sequence (Q5JTV8 whole entry, looked up): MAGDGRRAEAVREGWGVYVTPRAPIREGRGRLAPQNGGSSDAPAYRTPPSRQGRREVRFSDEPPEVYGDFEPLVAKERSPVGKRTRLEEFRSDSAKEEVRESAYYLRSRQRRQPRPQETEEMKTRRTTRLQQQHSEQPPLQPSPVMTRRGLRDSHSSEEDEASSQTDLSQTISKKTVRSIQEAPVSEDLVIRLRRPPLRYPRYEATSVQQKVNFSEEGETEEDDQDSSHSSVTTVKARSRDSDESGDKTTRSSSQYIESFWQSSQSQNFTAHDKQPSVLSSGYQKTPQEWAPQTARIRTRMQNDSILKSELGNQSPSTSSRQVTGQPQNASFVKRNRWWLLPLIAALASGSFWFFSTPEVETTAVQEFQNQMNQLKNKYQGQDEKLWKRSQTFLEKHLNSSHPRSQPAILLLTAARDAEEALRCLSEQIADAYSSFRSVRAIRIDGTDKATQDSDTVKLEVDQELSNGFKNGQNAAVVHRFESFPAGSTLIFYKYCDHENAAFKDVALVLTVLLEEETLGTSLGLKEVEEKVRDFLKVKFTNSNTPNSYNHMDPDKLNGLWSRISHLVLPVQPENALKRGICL
Fibroblast growth factor 10 (Homo sapiens), sequence (O15520 whole entry, looked up): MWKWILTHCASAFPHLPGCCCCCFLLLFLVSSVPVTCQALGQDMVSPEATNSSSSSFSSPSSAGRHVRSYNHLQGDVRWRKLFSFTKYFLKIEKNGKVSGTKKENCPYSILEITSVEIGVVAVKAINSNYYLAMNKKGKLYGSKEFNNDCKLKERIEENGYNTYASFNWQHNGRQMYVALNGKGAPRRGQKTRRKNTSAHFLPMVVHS
Left-right determination factor 2 (Homo sapiens), sequence (O00292 whole entry, looked up): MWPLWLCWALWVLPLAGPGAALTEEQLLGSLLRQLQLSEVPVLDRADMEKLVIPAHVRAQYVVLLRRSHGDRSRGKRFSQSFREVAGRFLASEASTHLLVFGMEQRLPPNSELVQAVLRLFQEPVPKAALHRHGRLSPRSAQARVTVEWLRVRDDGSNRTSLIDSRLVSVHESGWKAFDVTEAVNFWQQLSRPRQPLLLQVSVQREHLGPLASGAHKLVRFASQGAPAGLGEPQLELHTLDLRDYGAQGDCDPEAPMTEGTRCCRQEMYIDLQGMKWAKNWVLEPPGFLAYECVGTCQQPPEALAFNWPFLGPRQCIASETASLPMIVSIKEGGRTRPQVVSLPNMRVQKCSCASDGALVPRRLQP
Dickkopf-related protein 1 (Homo sapiens), sequence (O94907 whole entry, looked up): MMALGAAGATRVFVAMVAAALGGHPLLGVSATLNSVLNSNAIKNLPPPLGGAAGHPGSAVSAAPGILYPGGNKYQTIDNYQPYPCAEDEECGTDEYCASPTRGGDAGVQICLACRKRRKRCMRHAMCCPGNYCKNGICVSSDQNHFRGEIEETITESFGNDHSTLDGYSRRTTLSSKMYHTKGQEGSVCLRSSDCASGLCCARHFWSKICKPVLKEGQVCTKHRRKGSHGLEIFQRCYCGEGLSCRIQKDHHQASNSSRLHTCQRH

| Structure (SMILES) | composite z-score [1] | composite z-score [2] | composite z-score [3] | z-score [4] | composite z-score [5] | composite z-score [6] | composite z-score [7] | composite z-score [8] | composite z-score [9] | composite z-score [10] | composite z-score [11] | z-score [12] | composite z-score [13] | composite z-score [14] | composite z-score [15] | composite z-score [16] | composite z-score [17] | composite z-score [18] | composite z-score [19] | composite z-score [20] |
| --- | --- | --- | --- | --- | --- | --- | --- | --- | --- | --- | --- | --- | --- | --- | --- | --- | --- | --- | --- | --- |
| C=CCOC(=O)[C@@H]1[C@H]2C(=O)O[C@H](c3ccccc3)[C@H](c3ccccc3)N2[C@H](c2ccc(OCCOC(=O)[C@H]3C[C@H]4C(=O)N5CCC[C@H]5C(=O)N4[C@H]3c3ccc(O)cc3)cc2)[C@@]12C(=O)Nc1ccc(I)cc12 | 1.62 | 0.158 | 0.0375 | -1.27 (inactive) | 1.17 | 1.34 | 0.785 | 1.14 | 0.986 | 0.379 | 0.453 | -1.5 | 0.928 | 1.02 | -0.181 | -0.203 | 0.285 | -0.326 | 0.65 | 1.61 |
| COc1ccccc1CN1C(=O)c2ccccc2[C@@]2(Cc3ccccc3N(CC(C)C)C2=O)[C@@H]1c1ccc(CO)cc1 | -0.327 | -0.266 | 0.124 | -0.686 (inactive) | -0.285 | -0.882 | -0.284 | -0.0344 | 0.0603 | 0.522 | -0.461 | -0.785 | -0.389 | -0.235 | -0.69 | -0.091 | -0.214 | -0.175 | -0.247 | -0.257 |
| CCOC(=O)C1=CC[C@@H](c2ccccc2)N(S(=O)(=O)c2ccc(C)cc2)[C@H]1c1ccccc1C | 1.42 | 0.311 | 0.431 | -0.876 (inactive) | 0.607 | 0.683 | 0.375 | 1.05 | 0.349 | 0.97 | 1.18 | -1.6 | 0.104 | 0.232 | 0.296 | -0.0512 | 0.294 | -0.0496 | 0.336 | -0.0244 |
| CC1(C)[C@@H]2CC(C(O)C3C=CC4C(=O)N(Cc5ccccc5)C(=O)C4N3n3cnnc3)=C[C@H]1C2 (stereo not given in full) | 0.779 | 0.454 | 0.355 | -0.0958 (inactive) | 0.801 | 1.28 | 0.0902 | 0.74 | 0.0252 | 1.2 | 1.4 | -0.254 | 0.223 | 0.549 | -0.0552 | 0.0374 | -0.271 | -0.0304 | 0.187 | 0.6 |
| Cc1ccc(S[C@]2(C(=O)NCCCN(C)C)CC(=O)N(Cc3cc(C(F)(F)F)cc(C(F)(F)F)c3)[C@@H]2c2ccc(CO)cc2)cc1 | -1 | -0.214 | 0.495 | 0.269 (inactive) | -1.11 | -0.655 | -0.675 | 0.259 | -1.62 | 0.798 | -0.224 | 0.478 | -0.286 | 0.136 | 0.499 | -0.152 | -0.0769 | -0.29 | 0.523 | 0.182 |
| CCOC(=O)C[C@H]1[C@H](OC(=O)c2ccc(-c3ccccc3)cc2)[C@@H](NC(=O)Cc2ccc(OC)cc2)c2cc(OCCCO)ccc2N1C(=O)c1ccccc1 | -0.168 | 0.18 | 0.294 | 0.122 (inactive) | 0.219 | -0.454 | -0.165 | -0.0876 | -0.384 | 0.407 | 0.269 | -0.898 | -0.458 | 0.211 | 0.0935 | -0.0643 | -0.17 | -0.306 | 0.294 | 0.582 |
| CN(C)CCCC[C@@H]1NC(=O)[C@H]2C[C@@H](C(=O)NCCCCCCN)[C@@H](c3ccc(O)cc3)N2C1=O | 0.436 | 1.6 | 1.07 | -0.193 (inactive) | 1.52 | 1.29 | 0.247 | 1.41 | 0.644 | 1.17 | 1.23 | 0.251 | 1.48 | 1.67 | 0.921 | 0.257 | 0.109 | 1.59 | 1.74 | 2.75 |
| CN1C(=O)C2C=CC(C(O)c3ccc([N+](=O)[O-])cc3)N(N3CCCCC3)C2C1=O (stereo not given) | 1.41 | 0.193 | 0.956 | 0.943 (inactive) | 0.941 | 0.964 | 0.4 | 0.832 | -0.0607 | 1.23 | 1.33 | 0.702 | 0.169 | 1.42 | 0.0877 | 0.0913 | 0.108 | 1.59 | -0.0204 | 1.08 |
| COc1ccc(CCNC(=O)[C@@H]2c3ccccc3C(=O)N(Cc3ccccc3Cl)[C@H]2c2ccc(CO)cc2)cc1 | 0.489 | 0.235 | 0.602 | -0.153 (inactive) | 0.212 | 0.412 | -0.0373 | -0.182 | 0.0477 | 0.674 | 1.07 | -1.37 | 0.147 | -0.0739 | -0.0544 | -0.152 | 0.0611 | 0.395 | 0.412 | -0.473 |
| COc1ccc(-c2cc3c(c(-c4ccc(Oc5ccccc5)cc4)n2)[Si](C(C)C)(C(C)C)OC3)cn1 | -0.207 | -0.242 | -0.262 | 0.00906 (inactive) | -0.0354 | -0.175 | -0.0425 | 0.148 | 0.0989 | 0.365 | -0.419 | -1.15 | -0.123 | -0.266 | 0.211 | -0.206 | -0.0553 | -0.224 | -0.286 | 0.199 |
| CC(C)c1ccc(NN2C(C(O)c3ccc(B(O)O)cc3)C=CC3C(=O)N(c4ccccc4)C(=O)C32)cc1 (stereo not given) | 1.24 | 0.942 | 1.05 | 0.844 (inactive) | 1.11 | 1.25 | -0.109 | 1.38 | -0.381 | 0.849 | 1.25 | 4.39 | -0.355 | 2.02 | 1.08 | 0.0324 | -0.0362 | 2.19 | 2.08 | 1.27 |
